Assay outcomes from PubChem.
UGM FP inh: M. tuberculosis UGM enzyme inhibitors, primary screen, biochemical, fluorescence polarization, single point. UDP-galactopyranose mutase (Mycobacterium tuberculosis (strain ATCC 25618 / H37Rv)), …. purified UGM, fluorescence polarization probe displacement. inhibition, % at 10 µM. hit rate 0.06% among 320,000. AID 504406, 2011; in the data active = inhibition above about 10%, passing the limit was not always enough
GDH-TPI counter-1: GDH-TPI coupling enzyme inhibitors, primary screen, artefact control for M. tuberculosis FBA inhibitor project, biochemical, absorbance, full deck | GDH-TPI coupled enzyme counterscreen, NADH absorbance | inhibition, % at 4.8 µM | hit rate 1.2% among 360,000 | AID 588335, 2011; in the data active = inhibition above about 30%
Mtb FBA inh: Mtb FBA enzyme inhibitors, primary screen, biochemical, fluorescence, strain H37Rv; inhibition, % at 1 µM; purified M. tuberculosis FBA, fluorescence read-out; Fructose-bisphosphate aldolase (Mycobacterium tuberculosis (strain ATCC 25618 / H37Rv)), …; hit rate 2.3% among 360,000
RecA splice inh: Mtb RecA intein splicing inhibitors, primary screen, biochemical, fluorescence, HTS. AID 2221, 2009. hit rate 0.75% among 290,000. cell-free RecA intein splicing. Protein RecA (Mycobacterium tuberculosis (strain ATCC 25618 / H37Rv)), P9WHJ3. inhibition, % (test concentration not listed); in the data active = inhibition above about 30%
BH1578 lux ind: inducers of Vibrio cholerae quorum light production without autoinducers, primary screen, BH1578 luxS cqsA deficient, single point; V. cholerae BH1578 lux reporter, luminescence, 6 h; activation, % at 18.7 µM; hit rate 0.16% among 350,000; in the data active = activation mostly above about 9.7%, no sharp cut-off
Rv3671c protease: Rv3671c serine protease inhibitors, primary screen, biochemical, fluorescence polarization, M. tuberculosis H37Rv | P9WHR9 | inhibition, % at 5.96 µM | hit rate 0.048% among 320,000 | AID 2606, 2010; in the data active = inhibition above about 38%;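 also: extracellular domain of Rv3671c used as enzyme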
Target sequence (P9WHR9 whole entry, looked up, the tested form may be a part): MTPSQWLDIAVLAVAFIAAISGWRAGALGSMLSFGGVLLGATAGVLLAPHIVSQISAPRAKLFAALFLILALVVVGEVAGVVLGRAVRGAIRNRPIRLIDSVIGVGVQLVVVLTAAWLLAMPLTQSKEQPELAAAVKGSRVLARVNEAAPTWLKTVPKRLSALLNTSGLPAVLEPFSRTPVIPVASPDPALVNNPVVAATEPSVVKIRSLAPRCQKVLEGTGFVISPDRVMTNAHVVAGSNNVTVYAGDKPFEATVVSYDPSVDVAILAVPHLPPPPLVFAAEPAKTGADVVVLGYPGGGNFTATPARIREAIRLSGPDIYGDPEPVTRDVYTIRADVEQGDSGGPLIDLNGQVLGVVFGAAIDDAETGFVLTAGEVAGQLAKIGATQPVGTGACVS
Mtb FBA confirm: M. tuberculosis aldolase blockers, biochemical, fluorescence, strain H37Rv, confirmation. purified M. tuberculosis FBA, fluorescence read-out. inhibition, % at 1 µM. hit rate 78% among 5,600. shares compounds with Mtb FBA inh. AID 651616, 2012
GDH-TPI counter-2: GDH-TPI coupling enzyme inhibitors, artefact control for M. tuberculosis FBA inhibitor project, biochemical, fluorescence, high throughput; shares compounds with Mtb FBA inh; GDH-TPI coupled enzyme counterscreen; inhibition, % at 1 µM; hit rate 81% among 5,600; AID 652141, 2013; in the data active = inhibition above about 10%
Hits are given with their value; i = inactive; nt = not tested or not shown; + = active, no number. This is a sample that favours compounds with a hit; in the whole collection about 4.1% have one here. Rule as the data show it, unless noted: active = inhibition above about 27%; inactive = the rest.

SMILES | UGM FP inh | GDH-TPI counter-1 | Mtb FBA inh | RecA splice inh | BH1578 lux ind | Rv3671c protease | Mtb FBA confirm | GDH-TPI counter-2
O=C(c1ccc(Cl)cc1)C1CCCN(C(=O)c2csnn2)C1 (configuration not stated) | i | i | i | i | i | i | nt | nt
CCOCCCn1c(=N)c(S(=O)(=O)c2ccc(C)cc2)cc2c(=O)n3cc(C)ccc3nc21 | i | i | i | i | i | i | nt | nt
COc1ccc(OC)c(/C=N/NC(=O)c2[nH]nc3c2CCc2ccccc2-3)c1 | i | i | 45 | i | i | i | + | +
O=C(NCc1ccccn1)c1ccccc1OCc1ccccc1Cl | nt | i | i | nt | i | nt | nt | nt
Cc1c(Cc2ccccc2)c(=O)oc2c(C)c(OC(C)C(=O)N[C@@H](Cc3ccccc3)C(=O)O)ccc12 (some centres not stated) | i | i | 68 | i | i | i | 191 | 160
COc1cccc(-c2nnc(-c3ccco3)o2)c1 | nt | i | 62 | i | i | i | + | +
CCC1(c2ccc(F)cc2)NC(=O)N(CC(=O)N2CC(=O)Nc3ccccc32)C1=O (configuration not stated) | i | i | 29 | i | i | i | 163 | 116
Cc1cccc[n+]1CCCCCCCCCC[n+]1ccccc1C | i | i | i | i | i | i | nt | nt
COc1ccc(OC)c(/C=N/NC(=O)CNC(=O)c2ccc(S(=O)(=O)N3CCCC3)cc2)c1 | i | i | 36 | i | i | i | 165 | 121
Nc1ccc2c(c1)C(=O)N(CCCC(=O)O)C2=O | i | i | i | i | i | i | nt | nt
CC(=O)c1cccc(NC(=O)c2cc(-c3cccs3)on2)c1 | i | i | i | i | i | i | nt | nt
CCOc1ccc(CN(C)C(=O)CCNC(=O)c2ccco2)cc1 | i | i | i | nt | i | i | nt | nt
CCOC(=O)c1nc2cc3n(c(C)c-2c1C)C(C)C(CC)=C3C (configuration not stated) | i | i | 34.2 | i | i | i | + | 180.8
COc1ccc(-c2c[n+]3c4n2CCCCC4=C(c2ccc(Br)cc2)C3)cc1 | i | i | 75 | i | i | i | 136 | 105
Nc1c(C(=O)NCc2ccc(F)cc2)c2nc3ccccc3nc2n1CCCN1CCOCC1 | i | i | 48 | i | i | i | + | +
O=C(Nc1ccc2c(c1)C(=O)NC2=O)c1ccccc1 | i | i | 41 | i | i | i | 198 | 123
COc1ccc(OC)c(/C=N/NC(=O)CN2CCSCC2)c1 | i | i | 85 | i | i | i | 77 | 66
Cc1cc(C)c(NC(=O)CNC(=O)c2cc(C3CC3)nc3c2cnn3C(C)C)c(C)c1 | nt | i | 35 | nt | i | nt | 121 | 92
CCCCC1C(C#N)=C(C)NC2=C1C(=O)CC(C)(C)C2 (configuration not stated) | i | i | 56.5 | i | i | i | 62.6 | 45.1
COC(=O)c1ccc(C)c(NC(=O)CCNC(=O)c2ccc([N+](=O)[O-])cc2)c1 | nt | i | i | i | i | i | nt | nt
COC(=O)c1ccc(C2C(C#N)=C(C)NC3=C2C(=O)CC(C)(C)C3)cc1 (configuration not stated) | i | i | 75.0 | i | i | i | 81.9 | 51.5
